# Measurements reported in PubChem BioAssay.
# Calls of active or inactive are those of the source.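 How the source made its calls, unless noted: active means mean inhibition above 46.68%, the untreated control wells mean plus 3 SD; inactive means the rest.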
# Assays:
# [1] = target: Nuclear receptor coactivator 1 (Homo sapiens) (UniProt Q15788); test: SRC1 coactivator transcriptional activity inhibitors, confirmation, cell-based, luminescence, quadruplicate (AID 588820); details: HEK293 GAL4-SRC1 luciferase reporter, at 3.6 µM, stronger effect = higher value;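 further: 0% = DMSO wells and 100% = gossypol 36 µM treated wells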
# Sequence of Nuclear receptor coactivator 1 (Homo sapiens) (Q15788 whole entry, looked up, the tested form may be a part): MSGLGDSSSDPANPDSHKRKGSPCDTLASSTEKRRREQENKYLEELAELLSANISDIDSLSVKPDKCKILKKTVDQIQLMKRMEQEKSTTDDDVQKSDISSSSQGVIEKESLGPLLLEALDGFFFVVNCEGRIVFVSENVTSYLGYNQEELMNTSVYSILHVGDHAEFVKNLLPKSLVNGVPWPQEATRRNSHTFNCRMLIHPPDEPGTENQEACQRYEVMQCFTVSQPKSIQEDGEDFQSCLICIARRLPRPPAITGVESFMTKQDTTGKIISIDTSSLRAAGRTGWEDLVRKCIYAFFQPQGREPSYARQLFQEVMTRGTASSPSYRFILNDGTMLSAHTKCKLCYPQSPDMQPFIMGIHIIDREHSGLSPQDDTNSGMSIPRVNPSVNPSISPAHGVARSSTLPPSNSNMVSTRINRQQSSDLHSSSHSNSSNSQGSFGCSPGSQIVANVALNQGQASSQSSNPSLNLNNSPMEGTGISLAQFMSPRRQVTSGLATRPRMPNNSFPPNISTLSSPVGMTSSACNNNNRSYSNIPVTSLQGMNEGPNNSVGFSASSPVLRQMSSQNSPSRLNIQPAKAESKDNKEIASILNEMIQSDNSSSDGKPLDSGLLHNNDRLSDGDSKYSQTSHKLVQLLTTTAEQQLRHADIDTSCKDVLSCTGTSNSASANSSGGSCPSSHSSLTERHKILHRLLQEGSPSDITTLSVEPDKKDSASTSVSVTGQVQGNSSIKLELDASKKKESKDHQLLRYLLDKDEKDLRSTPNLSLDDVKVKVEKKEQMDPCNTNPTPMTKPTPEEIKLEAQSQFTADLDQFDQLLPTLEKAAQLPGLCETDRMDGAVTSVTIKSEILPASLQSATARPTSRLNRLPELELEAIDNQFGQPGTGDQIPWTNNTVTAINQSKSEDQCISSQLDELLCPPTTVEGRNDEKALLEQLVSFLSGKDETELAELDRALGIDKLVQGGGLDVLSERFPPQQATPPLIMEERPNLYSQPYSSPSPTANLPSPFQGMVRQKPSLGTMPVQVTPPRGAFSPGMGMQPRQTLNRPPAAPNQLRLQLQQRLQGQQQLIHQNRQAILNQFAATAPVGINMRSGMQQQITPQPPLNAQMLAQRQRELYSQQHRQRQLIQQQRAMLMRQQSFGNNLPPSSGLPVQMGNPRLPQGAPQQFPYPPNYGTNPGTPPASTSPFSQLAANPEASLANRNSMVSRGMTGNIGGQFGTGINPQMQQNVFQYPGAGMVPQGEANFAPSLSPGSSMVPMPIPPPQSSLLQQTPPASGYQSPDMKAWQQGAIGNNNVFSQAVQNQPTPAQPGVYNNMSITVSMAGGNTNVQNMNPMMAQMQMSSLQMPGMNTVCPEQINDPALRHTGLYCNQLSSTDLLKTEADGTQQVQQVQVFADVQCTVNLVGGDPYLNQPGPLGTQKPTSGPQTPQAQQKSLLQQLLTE
# [2] = VP16 transactivation inhibitors, counter-screen for SRC1 inhibitor project, cell-based, luminescence, high throughput (AID 588824; in the data active means inhibition above about 25%); details: cell-based VP16 transactivation luciferase luminescence; at 3.6 µM; stronger effect = higher value
Compound,inhibition [1],inhibition [2]
Cc1cccc(C)c1NC(=O)CN(C)CC(=O)Nc1ccc(F)c(Cl)c1,4.35% (inactive),11.2% (inactive)
CCCCCCCC[n+]1c(C)n(-c2ccccc2)c2ccc(NC(C)=O)cc21,15.6% (inactive),19.2% (inactive)
COc1cc(C(=O)O)cc(NC(=O)c2ccco2)c1OC,-9.74% (inactive),2.33% (inactive)
O=C(Nc1cccc(Br)c1)c1cc(S(=O)(=O)N2CCOCC2)cs1,-2.57% (inactive),-2.73% (inactive)
CCn1cc(C(=O)NCC(OC)OC)c(=O)c2cc(S(=O)(=O)N(C)C3CCCCC3)ccc21,11.4% (inactive),19.8% (inactive)
CC(NC(=O)COC(=O)c1cccs1)c1ccccc1 (stereo not given),15.5% (inactive),13.6% (inactive)
C=C(C)Cn1c(SCC(=O)O)nc2c1c(=O)[nH]c(=O)n2C,5.38% (inactive),10.2% (inactive)
O=C(CNC(=O)c1ccco1)Nc1ccncc1,-25.7% (inactive),-3.08% (inactive)
c1ccc(-c2cn(-c3ccccc3)c3ncnc(N4CCCCC4)c23)cc1,1.38% (inactive),9.49% (inactive)
O=C(CSC1=NS(=O)(=O)c2cc(Cl)ccc2N1)Nc1ccccc1C(F)(F)F,-22.4% (inactive),-12.3% (inactive)
COc1ccc(-c2csc(N3CCN(c4cc(C)nc5ccccc45)CC3)n2)cc1OC,-18% (inactive),20.4% (inactive)
Cc1cccc(C(C)C)c1-n1nnnc1-c1ccccc1,-4.66% (inactive),13.5% (inactive)
Cc1cccc(N2CC(C(=O)Nc3ccc(S(=O)(=O)Nc4nccs4)cc3)CC2=O)c1C (stereo not given),-14.9% (inactive),-6.59% (inactive)
CCOc1cccc2cc(C(=O)N3CC(C)OC(C)C3)c(=O)oc12 (stereo not given),-9.95% (inactive),-2.83% (inactive)
O=c1[nH]nnc2c1ncn2C1OC(CO)C(O)C1O (stereo not given),0.97% (inactive),17.6% (inactive)
O=c1ccc2c(ccc3ncccc32)o1,18.8% (inactive),8.67% (inactive)
COc1ccc(OC)c(S(=O)(=O)NCC(c2ccc3c(c2)OCO3)N2CCOCC2)c1 (stereo not given),-16.7% (inactive),-6.55% (inactive)
O=S(=O)(NCc1ccncc1)c1ccc(Br)s1,-15.5% (inactive),28.8% (active)
CCN(CC(=O)Nc1c(F)cccc1F)C(=O)Cc1csc(-c2ccccc2)n1,-10.5% (inactive),-7.28% (inactive)
COc1ccc(C2CC(c3ccc(Br)cc3)=NN2C(=O)CSC2=NCCS2)cc1 (stereo not given),7.19% (inactive),10.6% (inactive)
CCOC(=O)N1CCN(CC(=O)Nc2ccc(F)c(F)c2)CC1,-18.7% (inactive),-4% (inactive)
O=[N+]([O-])c1ccc(C[n+]2cccc3c4ccccc4ccc32)cc1,3.12% (inactive),34.3% (active)
Cc1ccc(C)c(S(=O)(=O)N2CCN(C(=O)C3CCN(C(=O)c4ccc(F)cc4)CC3)CC2)c1,-10.9% (inactive),1.93% (inactive)
Cc1ccc(S(=O)(=O)N2CCN(C(=O)c3ccc(S(=O)(=O)N4CCCC4)cc3)CC2)cc1,1.07% (inactive),9% (inactive)
NC(CO)C(=O)NNCc1ccc(O)c(O)c1O (stereo not given),-18.8% (inactive),-2.94% (inactive)

Compound,inhibition [1],inhibition [2]
NC(N)=N/N=C/c1ccc(Cl)c([N+](=O)[O-])c1,-20.2% (inactive),-0.27% (inactive)
CC(=O)NC(c1cc(Cl)c2cccnc2c1O)C1CC1 (stereo not given),30.9% (inactive),8.51% (inactive)
COc1ccc(/C=N/Nc2nc3ccccc3[nH]2)c(OC)c1OC,-27.8% (inactive),-23% (inactive)
COc1cc(C(c2sc3nc(C)nn3c2O)N2CCc3ccccc3C2)cc(OC)c1OC (stereo not given),-4.8% (inactive),-0.57% (inactive)
COc1cc(C(=O)NCCOc2cc(C)ccc2C(C)C)cc(OC)c1OC,-14.4% (inactive),23.8% (inactive)
Cc1ccc(S(=O)(=O)N2CCN(c3ncnc4sccc34)CC2)cc1C,-1.32% (inactive),21.7% (inactive)
CCn1c(=O)n(CC)c2cc(N3CCCC3)c(NC(=O)c3ccccc3OC)cc21,-13.7% (inactive),-7.42% (inactive)
CCC1(c2ccc(F)cc2)NC(=O)N(CC(=O)NCC(=O)Nc2cccc(C)c2C)C1=O (stereo not given),6.24% (inactive),6.8% (inactive)
CC(NC(=O)CSc1nc2ccccc2n1C)c1ccccc1 (stereo not given),0.06% (inactive),-11.7% (inactive)
Cn1c(O)c(N=NC(=N)N)c2ccccc21,5.65% (inactive),11.6% (inactive)
O=C1C2C3C=CC(C3)C2C(=O)N1CN(Cc1ccccc1)CN1C(=O)C2C3C=CC(C3)C2C1=O (stereo not given),-20.9% (inactive),-14.3% (inactive)
CCc1ccc(NC(=O)c2ccc(F)c(S(=O)(=O)N(CC)c3ccccc3)c2)cc1,3.58% (inactive),13.5% (inactive)
CN(Cc1ccccc1)C(=O)c1ccc(NC(=O)C2CCCN(C(=O)OC(C)(C)C)C2)cc1 (stereo not given),-1.28% (inactive),8.32% (inactive)
CCC1(c2ccccc2)NC(=O)N(CC(=O)Nc2ccccc2C(=O)NC2CCCC2)C1=O (stereo not given),-5.15% (inactive),-0.59% (inactive)
Cc1ccc(S(=O)(=O)N2[C@@H](c3cccc(Cl)c3)C(C(=O)OC(C)(C)C)=CC[C@H]2c2ccc(C(C)C)cc2)cc1,0.74% (inactive),11.2% (inactive)
COc1ccc([C@H]2CC(=O)C=C(c3ccnc4ccc(Cl)cc34)C2)cc1,2.04% (inactive),29.2% (active)
COc1ccc(OCC(=O)Nc2ccc3c(c2)n(C)c(=O)n3C)cc1,-14.2% (inactive),-5.89% (inactive)
Cc1cc2c(NCc3ccccc3)ncnc2s1,5% (inactive),18.8% (inactive)
CCN1CCN(c2ccc(S(=O)(=O)N3CCCCC3)cc2NC(=O)c2cccc(Cl)c2)CC1,-2.97% (inactive),-2.54% (inactive)
CC1Sc2ccc(C(=O)Nc3ccc(S(=O)(=O)N(C)C)cc3)cc2NC1=O (stereo not given),9.77% (inactive),6.36% (inactive)
COc1cc2c(cc1OC)C(NC(=O)C(F)(F)F)CNC2=O (stereo not given),45.5% (inactive),22.3% (inactive)
COCCN(C(=O)C1=COCCO1)c1c(N)n(Cc2ccccc2)c(=O)[nH]c1=O,-12.3% (inactive),-15.5% (inactive)
O=C(Nc1ccc2c(c1)N(S(=O)(=O)c1cccs1)CCC2)c1c(F)cccc1F,-8.08% (inactive),-5.05% (inactive)
Cc1cccc(NC(=O)CSc2nnc(NC(=O)C3CC3)s2)c1C,-3.25% (inactive),6.7% (inactive)
Cn1c(=O)[nH]c(=O)c2c1nc(N1CCCCC1)n2CC(O)COc1ccc([N+](=O)[O-])cc1 (stereo not given),-27.8% (inactive),-19% (inactive)
